Source: PubChem (National Center for Advancing Translational Sciences (NCATS))
Vaccinia Venus – vaccinia inhibition (Venus reporter); Vaccinia virus Venus reporter expression, fluorescence; Potency, µM (titrated, usually from 36.5 µM), inactives show at the top dose activity change, negative = inhibition, most hits filed as inhibitors; 330,000 tested, 0.46% active; AID 720580; calls by dose curve; tested in A549 cells; further: nearly all actives have a fitted effect of over 30% in size
Marburg entry inh – blocks Marburg virus binding to or entry into cells; AID 540276; Potency, µM (top dose mostly 37.8 µM), for the others: at the highest dose activity change, negative = inhibition, most hits filed as inhibitors; Marburg virus pseudotyped entry inhibition, cell reporter; 300,000 tested, 1.8% active; calls by dose curve; tested in HEK293 cells
VACV mCherry inh – inhibitors of vaccinia virus infection (mCherry reporter signal) | Vaccinia virus mCherry reporter infection, fluorescence | Potency, µM (doses to about 36.5 µM), without a hit: at the highest dose activity change, negative = inhibition, hits mostly inhibitors | 310,000 tested, 0.63% active | AID 720579; calls by dose curve; tested in A549 cells; further: nearly all actives have a fitted effect of over 35% in size
FMDV inh – foot and mouth disease virus antiviral activity. FMDV antiviral cell-based qHTS. 410,000 tested, 1.2% active. AID 1159524. Potency, µM (series often up to 57.9 µM), for inactives: top-dose activity change, negative = inhibition, hits mostly inhibitors; calls by dose curve; tested in HEK293T cells; further: read-out not given here; nearly all actives have a fitted effect of over 45% in size
LASV entry inh – blocks Lassa virus binding to or entry into cells. 300,000 tested, 1.2% active. Potency, µM (doses to about 37.9 µM), for inactives: top-dose activity change, negative = inhibition, usual class: inhibitors. Lassa virus pseudotype entry inhibition, cell reporter. AID 540256; calls by dose curve; tested in HEK293 cells; further: nearly all actives have a fitted effect of over 50% in size
* = called active by the depositor; [ ] = remark or other dose. Only some compounds are listed: those with a hit (about 3.2% of all), similar ones and a draw of the others. On the % scale 0 is the no-effect control and ±100 the full control effect; potency means the concentration at half of the fitted maximal effect.

Results for C[C@@H]1CN([C@H](C)CO)C(=O)c2cc(Br)cnc2O[C@H]1CN(C)C(=O)Cc1ccccc1 ?
Vaccinia Venus: -8.7%; VACV mCherry inh: -17.2%; FMDV inh: -12.7%

Results for CC1C(=O)N(Cc2ccc(F)cc2)c2ccccc2N1C(=O)c1c(F)cccc1F (configuration not stated) ?
FMDV inh: 22.4µM*

Results for C[C@H]1CC[C@H]2C(=O)N(Cc3ccc(Cl)cc3)C[C@H](O)CN2[C@H]1c1ccc(Br)cc1 ?
Marburg entry inh: -2.2%[14.2 µM]

How did COC(=O)c1ccccc1NC(=O)CSc1nc2cccnc2n1C do in these assays?
Vaccinia Venus: -10.9%; VACV mCherry inh: inactive; FMDV inh: -13.0%

What do the screens show for `Cc1ccc2nc(SCc3nc4c(cnn4-c4ccccc4)c(=O)[nH]3)[nH]c2c1`?
Vaccinia Venus: -11.0%; Marburg entry inh: inconclusive; VACV mCherry inh: -17.8%; FMDV inh: 11.2µM*; LASV entry inh: inconclusive

What do the screens show for `COCc1cc(=O)n2[nH]c(C)c(-c3ccc(Cl)cc3)c2n1`?
Vaccinia Venus: inconclusive; VACV mCherry inh: 10µM*; FMDV inh: inconclusive

How did C=CC[C@@H]1C=C[C@@H](Oc2ccc(OC)cc2)[C@H](CO)O1 do in these assays?
Marburg entry inh: -14.9%[14.2 µM]

How did COc1ccccc1CNC(=O)c1c(N)n(CCCN2CCOCC2)c2nc3ccccc3nc12 do in these assays?
Vaccinia Venus: inconclusive; Marburg entry inh: inconclusive; VACV mCherry inh: 12.6µM*; FMDV inh: -8.4%; LASV entry inh: 25.6%[14.3 µM]

What do the screens show for `O=C(CCc1ccccc1)N/N=C/c1cc(Br)ccc1O`?
Vaccinia Venus: inconclusive; Marburg entry inh: 22.4µM*; VACV mCherry inh: 12.6µM*; FMDV inh: -3.7%; LASV entry inh: inconclusive
